# Assay outcomes: PubChem BioAssay, National Center for Advancing Translational Sciences (NCATS)
# SMN2 splice enh: enhancers of SMN2 splice variant expression; HEK293 SMN2-luciferase splicing reporter, luminescence, 30-36 h; Potency, µM (top dose mostly 46.1 µM), for inactives: at the highest dose activity change, positive = activation, most hits filed as activators; 210,000 compounds, 2.8% hits; AID 1458; note: % of control where 0% means no effect; nearly all actives have a fitted effect of over 55% in size
#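 HEK293 cells carry an SMN2 minigene-luciferase reporter in which exon 7 inclusion puts luciferase in frame. Cells were seeded at 2000 cells/well, attached for 10-12 hours, then exposed to compounds for 30-36 hours at 37C before ONE-Glo luminescence.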
# NPC1 prom act: activators of NPC1 promoter. Potency, µM (top dose mostly 9.22 µM), for inactives: at the top dose activation, actives largely listed as activators. AID 485313. Huh7 NPC1 promoter luciferase reporter, 24 h. 320,000 compounds, 2.4% hits; note: % of control where 0% means no effect; nearly all actives have a fitted effect of over 60% in size
#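 NPC1 promoter–luciferase Huh7 cells; 24 h compound; luminescence.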
# FLuc counter: counter-screen for miR-21 project: firefly luciferase inhibitors or activators | P08659 | purified FLuc, Km substrates, luminescence inhibition | Potency, µM (top dose mostly 57.5 µM), for the others: at the top dose activity change, negative = inhibition, actives largely listed as inhibitors | 360,000 compounds, 6.9% hits | AID 588342;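 note: plate controls were vehicle for no effect and reference inhibitor for full effect; nearly all actives have a fitted effect of over 55% in size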
# Target sequence (P08659 whole entry, looked up): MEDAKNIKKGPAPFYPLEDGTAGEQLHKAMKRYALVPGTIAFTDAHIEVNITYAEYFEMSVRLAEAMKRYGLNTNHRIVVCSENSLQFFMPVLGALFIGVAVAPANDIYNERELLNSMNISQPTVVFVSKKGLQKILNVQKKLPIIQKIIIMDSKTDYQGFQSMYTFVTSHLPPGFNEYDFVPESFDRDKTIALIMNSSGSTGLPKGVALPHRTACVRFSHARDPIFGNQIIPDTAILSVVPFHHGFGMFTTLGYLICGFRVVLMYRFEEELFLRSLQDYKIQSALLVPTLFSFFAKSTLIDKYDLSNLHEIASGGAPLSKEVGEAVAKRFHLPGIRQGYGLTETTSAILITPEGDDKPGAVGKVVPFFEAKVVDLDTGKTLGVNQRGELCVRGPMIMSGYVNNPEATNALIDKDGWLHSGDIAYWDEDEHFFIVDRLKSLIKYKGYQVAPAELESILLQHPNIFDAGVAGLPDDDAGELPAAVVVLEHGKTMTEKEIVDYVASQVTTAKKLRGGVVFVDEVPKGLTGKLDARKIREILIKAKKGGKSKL
#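 Purified P. pyralis luciferase (10nM final) with 10uM D-luciferin and 10uM ATP (Km levels) in 50mM Tris acetate pH 7.5, 10mM Mg acetate, 0.01% Tween-20, 0.05% BSA; qHTS 6-point titration, ~60 µM downward; luminescence read.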
# Rab9 prom act: activates the Rab9 promoter; Huh7 Rab9 promoter-luciferase reporter, luminescence, 24 h; Potency, µM (doses to about 9.22 µM), without a hit: at the highest dose activation, negative = inhibition, most hits filed as activators; 320,000 compounds, 2.8% hits; AID 485297; note: % of control where 0% means no effect; nearly all actives have a fitted effect of over 60% in size
#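 Using Huh7 cells stably transfected with Rab9 promoter–luciferase, compounds were incubated 24 h at 37 °C, 5% CO2; luciferase luminescence was read 10 min after reagent addition.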
# ELG1 genotox: genotoxicity induction in ELG1-luciferase HEK293T cells; HEK293T ELG1-luciferase reporter, luminescence, 16 h; Potency, µM (series often up to 46 µM), without a hit: top-dose activity change, positive = activation, hits mostly activators; 330,000 compounds, 1.3% hits; note: % of control where 0% means no effect; nearly all actives have a fitted effect of over 60% in size
#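 16 hr compound incubation (37 °C, 5% CO2) of HEK293T cells carrying luciferase-tagged ELG1; luciferase then measured by ONE-Glo luminescence after 30 min at RT.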
# ELG1 DNA repair: inhibitors of ELG1-dependent DNA repair in HEK293T cells; HEK293T ELG1-luciferase reporter, luminescence, 16 h; DNA damage induced by 5-fluorouridine; Potency, µM (top dose mostly 46.1 µM), for inactives: top-dose activity change, negative = inhibition, actives largely listed as inhibitors; 330,000 compounds, 2.3% hits; AID 504467; note: % is set by controls: 0 for no effect and ±100 for the full control effect; nearly all actives have a fitted effect of over 55% in size
#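 Step one: seed 2,000 cells per well. Step two: pin-transfer compound or DMSO alongside 5-fluorouridine. Step three: incubate 16 hr, 37 °C, 5% CO2. Step four: add ONE-Glo, wait 30 min, read luminescence.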
# Starred values were filed as active, the others as inactive; ? = inconclusive; . = no result given; [ ] = another dose, or the depositor's remark. Hits are enriched below; roughly 9.4% of the tested compounds scored in any of these assays. Calls come from the whole dose curve; as a rule, active = well fitted curve in the direction sought with a large enough effect; inconclusive = small, poorly fitted or top-dose-only effect, or another doubt; inactive = no such curve, though single readings can be large; an effect the other way counts as inactive or inconclusive. Potency is the fitted concentration of half-maximal effect.
SMILES,SMN2 splice enh,NPC1 prom act,FLuc counter,Rab9 prom act,ELG1 genotox,ELG1 DNA repair
Clc1ccc(N2CCN(/N=C/c3ccncc3)CC2)cc1,.,-4%,0%,-5%,-9%,21µM*
O=c1oc2ccccc2c(O)c1/C=N/c1ncccn1,-27%,2%,?,3%,5%,-1%
Cc1ccc2nc(-c3ccc(NS(=O)(=O)c4ccc(F)c(F)c4)cc3)sc2c1,?,2.8µM*,1.2µM*,1.6µM*,?,?
COc1cccc(NC(=O)CN(C)C(=O)CNC(=O)c2sc3ccccc3c2Cl)c1,.,19%,4.8µM*,25%,13%,29%
CC(C)(C)OC(=O)NCCCCCNC(=O)c1[nH]cnc1C(=O)Nc1ccc(Cl)cc1,.,-6%,-4%,3%,-10%,21µM*
O=C(N/N=C/c1cc([N+](=O)[O-])ccc1O)C12CC3CC(CC(C3)C1)C2,-93%,1%,?,-6%,5%,?
COc1cc2ccccc2cc1C(=O)Nc1cccnc1,13µM*,?,11µM*,?,8.2µM*,?
CCOc1ccc(NC(=O)c2cc3ccccc3cc2OC)cc1,.,?,5.4µM*,?,?,?
Cc1nc(SCc2cc(=O)c3cccc(F)c3[nH]2)n[nH]1,.,.,2%,.,.,.
CCOC(=O)C1CCN(c2ncnc3c2cnn3-c2ccc(Cl)cc2)CC1,-46%,1%,?,-2%,0%,?
COc1ccc(Cl)cc1NC(=O)CSC1=Nc2ccccc2C2=NC(CC(=O)NCc3ccc4c(c3)OCO4)C(=O)N12 (stereo not given),-12%,.,-9%,.,.,.
c1ccc(-c2ccccc2-c2nc(-c3ccncc3)no2)cc1,3.2µM*,-3%,-2%,0%,-2%,5%
CCN(CC)c1ccc(C=Nc2cccnc2Cl)c(O)c1,.,-6%,2.4µM*,-5%[1.84 µM],-1%,0%
Clc1cccc(-c2ccc(-c3nc4ccccn4c3NCc3ccccc3)cc2)c1,.,.,.,.,-1%,?
COc1ccc2c(CNCCc3ccccc3)c(C(=O)O)n(Cc3cccc(F)c3)c2c1,.,.,-11%,.,.,.
O=C(N/C(C(=O)N1CCOCC1)=C(\Sc1ncccn1)c1ccccc1)c1ccccc1,-1%,-3%,0%,2%,-10%,23µM*
O=C(N/N=C/c1ccc[nH]1)c1ccc([N+](=O)[O-])cc1,-10%[1.84 µM],-2%,15µM*,-8%,2%,?
NC(C(=O)O)c1ccc(P(=O)(O)O)cc1 (stereo not given),17%,.,.,.,.,.
C/C(=N\NC(=O)COc1ccc(C(C)(C)C)cc1)c1ccc(-n2ccnc2)cc1,?,28%,0.38µM*,?,16%,?
Cc1ccc(SC[C@H](c2ccccc2)N2CCN(CCc3ccccc3)CCC2=O)cc1,.,9%,27µM*,-2%,-4%,23%
O=c1cc(-c2ccc(O)cc2)oc2c(O)c(O)c(O)c(O)c12,.,-5%,1%,-1%,-1%,-22%
O=C(NC(=S)Nc1ccc(N2CCOCC2)cc1)c1ccco1,16µM*,2.8µM*,?,?,?,?
Cc1ccc(CNC(=O)C(C(C)C)N2Cc3ccccc3C2=O)cc1 (stereo not given),.,.,-2%,.,.,.
COc1ccccc1-c1nnc(SCC(=O)N2CCOCC2)o1,8.9µM*,15%,?,18%,4%,?
Cc1ccc(NC(=O)N2CCc3c(sc4c3CCCC4)C2c2ccccc2)cc1F (stereo not given),.,.,-2%,.,.,.
SMILES,SMN2 splice enh,NPC1 prom act,FLuc counter,Rab9 prom act,ELG1 genotox,ELG1 DNA repair
CCOC(=O)c1c(C)oc2nc(C)nc(N3CCN(c4cccc(C(F)(F)F)c4)CC3)c12,.,.,5%,.,.,.
Cc1ccc(Nc2nc(C)nc3c2oc2ccccc23)cc1,.,1%,-22%,-4%,-6%,?
CCC(C(=O)Nc1ccc(C(C)C)cc1)n1nc(C)n2c(cc3cc(C)ccc32)c1=O (stereo not given),11%,.,-10%,.,.,.
CC(C)c1ccc(NC(=O)c2ccccc2NC(=O)C2CC=CCC2C(=O)O)cc1 (stereo not given),.,15%,27µM*,15%,?,?
CCOC(=O)c1ccc([N+](=O)[O-])c(CS(=O)(=O)c2ccc(Cl)cc2)c1,.,-3%,4%,-7%[1.84 µM],-5%,-8%
Cc1nc(S/C(=C/c2ccc(-c3cccc(Cl)c3)o2)C(=O)O)n[nH]1,-23%,0%,5.4µM*,4%,-4%,7%
COc1ccc(C(=O)Nc2ccc(N3CCCC3)cc2)cc1Br,.,17%,?,28%,9%,26%
COc1cc2ccccc2cc1C(=O)NC(=S)Nc1cccc(C(=O)O)c1,20%,?,13µM*,2.2µM*,17%,?
O=C1OCCC1Sc1nnc(-c2ccc3c(c2)OCO3)o1 (stereo not given),-28%,-4%,9.5µM*,-2%,-1%,9%
CCc1ccc2oc(C(=O)Nc3nc(-c4ccccc4)ns3)c(C)c2c1,?,.,5.4µM*,.,.,.
Brc1cc2c(cc1/C=N/Nc1nc(N3CCOCC3)nc(N3CCOCC3)n1)OCO2,?,7%,1%,-2%,2%,?
COC(=O)C1=C(C(=O)OC)[C@@H]2N(C)c3ccc(OC)cc3[C@@]23C[C@@H](C(=O)OC)N(S(=O)(=O)c2ccc(Br)cc2)C3=N1,-6%[9.22 µM],.,.,.,.,.
Cc1ccc(/C=N\NC(=O)c2ccc(Cn3cc(Br)c([N+](=O)[O-])n3)o2)o1,.,0%,-1%,-6%,-2%,0%
Cc1cccc(NC(=O)Nc2cccc(C#N)c2)n1,16µM*,?,?,?,14%,?
O=C(N/N=C/c1ccccc1F)c1cccc(NC(=O)c2ccccc2Cl)c1,.,19%,13µM*,17%,7%,4%
COc1cc(NC(=O)C2CCN(S(=O)(=O)c3c(C)noc3/C=C/c3ccccc3F)CC2)cc(OC)c1OC,.,.,-1%,.,.,.
COc1ccc(/C=N/NC(=O)c2cc3c(ccc4ccccc43)o2)c(OC)c1,.,1%,?,0%,-11%,?
CC(=O)Nc1ccc(NC(=O)C(C)Sc2n[nH]c(-c3ccc(C)cc3)n2)cc1 (stereo not given),.,13%,24µM*,?,3%,-6%
CCC(Oc1ccccc1F)C(=O)Nc1c(C(=O)c2ccccc2)oc2ccccc12 (stereo not given),-7%,.,1%,.,.,.
C=CC[C@H](CC(=O)N(CCO)Cc1ccccc1)C(=O)N[C@H](COC(=O)[C@@H](CC=C)Cc1ccc(F)cc1)Cc1ccccc1,.,.,.,.,-8%,21µM*
CCOc1ccc(OCC(=O)NCCS(=O)(=O)N2CCN(c3ccccc3F)CC2)cc1,.,.,-6%,.,.,.
